Screening data (PubChem BioAssay)
aSyn yeast inh: qHTS of alpha-syn Inhibitors; Potency, µM (series often up to 46.1 µM), hits mostly activators; AID 652106, 2013; Yeast expressing alpha-synuclein, growth rescue, BacTiter-Glo, 24 h; hit rate 0.14% among 370,000; further: nearly all actives have a fitted effect of over 65% in size
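Screening used galactose-induced yeast with toxic alpha-synuclein levels, exposed to compound for 24 hr at 30 deg C. Cell growth, read with BacTiter-Glo luminescence, gave the measured signal.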
Abeta yeast res: qHTS for compounds that reverse cellular toxicity of Amyloid beta (A-beta) peptide in yeast: Primary Screen. yeast expressing A-beta42, growth rescue, OD600, 48 h; response scale: 0% DMSO, 100% iron-clioquinol control. Potency, µM (highest dose often 46.1 µM), actives largely listed as activators. hit rate 0.063% among 410,000. AID 1347071, 2019; further: nearly all actives have a fitted effect of over 55% in size
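Yeast A-beta toxicity model in growth medium with pinned compounds, 48 h at 30 C; growth read as absorbance at 600 nm. Normalized to FeCl3/clioquinol equimolar mix (positive) and DMSO (negative).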
TDP-43 yeast inh: qHTS of TDP-43 Inhibitors. TDP-43 expressing yeast growth rescue, BacTiter-Glo, 24 h. Potency, µM (doses to about 46.1 µM), usual class: activators. hit rate 1.8% among 410,000; further: nearly all actives have a fitted effect of over 50% in size
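In this qHTS, compounds that restore growth of yeast expressing TDP-43 appear as activators. Cells (OD600=0.02, galactose medium, raffinose-pregrown) are incubated with compound 24 hr at 30 deg C and growth is quantified by BacTiter-Glo.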
MBNL1 CUG block: qHTS Assay for Inhibitors of MBNL1-poly(CUG) RNA binding | TR-FRET MBNL1-His/biotin-(CUG)12 binding, 665/545 ratio | Potency, µM (highest dose often 57.5 µM), usual class: inhibitors | hit rate 0.036% among 280,000 | AID 2675, 2010; active means well fitted inhibition curve with a large enough effect in the signal ratio, with a control signal flat, not every such curve was filed as active; inconclusive means small, poorly fitted or top-dose-only effect, or effect the other way, or a change in a side signal; inactive means no such curve, though single readings can be large or run the other way; the % refers to the signal ratio
Target sequence (Q9NR56 whole entry, looked up): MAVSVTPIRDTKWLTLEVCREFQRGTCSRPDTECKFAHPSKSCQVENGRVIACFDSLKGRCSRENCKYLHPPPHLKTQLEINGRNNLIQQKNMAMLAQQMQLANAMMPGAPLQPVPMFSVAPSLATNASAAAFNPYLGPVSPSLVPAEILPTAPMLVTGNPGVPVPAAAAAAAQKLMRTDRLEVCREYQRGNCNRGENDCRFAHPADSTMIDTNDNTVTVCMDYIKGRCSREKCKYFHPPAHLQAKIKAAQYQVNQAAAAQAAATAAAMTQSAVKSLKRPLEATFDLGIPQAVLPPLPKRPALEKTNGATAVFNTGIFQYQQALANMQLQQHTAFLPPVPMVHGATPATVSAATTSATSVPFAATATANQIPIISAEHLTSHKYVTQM
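TR-FRET readout: Ex 340 nm, 665/545 nm emission ratio, normalized to buffer-only (basal) and MBNL1-(CUG)12 controls. Complex of MBNL1-His with Biotin-(CUG)12, compounds 92 nM–58 uM, incubated 60 min at room temperature.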
Glioma ERSR ind: qHTS for Inducers of the Endoplasmic Reticulum Stress Response (ERSR) in Human Glioma: qHTS. U87-MG GRP78 promoter luciferase reporter, 16 h. hit rate 0.02% among 420,000. Potency, µM, most hits filed as activators; further: series mostly up to about 76 µM; nearly all actives have a fitted effect of over 35% in size
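Stably transfected U87-MG human glioma cells carrying a GRP78-based luminescent sensor were seeded at 1000 cells/well, pin-dosed with compounds and incubated 16 h. Luciferase reagent was then added, and end-point luminescence was read after 10 min at room temperature.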
FUS suppressor: qHTS for Suppressors of FUS Proteinopathy: Primary screen using FUS-linked yeast assay | Potency, µM (series often up to 76.6 µM), most hits filed as activators | hit rate 0.24% among 390,000 | S. cerevisiae FUS-expressing, growth rescue, OD600, 24 h; further: nearly all actives have a fitted effect of over 55% in size
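Read-out: OD at 600 nm after 24hr at 30C, reporting rescue of FUS-induced yeast toxicity. Cells at OD 0.005 in galactose (2%) minimal medium; compounds tested in a dilution series; CP55940 titration from 92uM final as control.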
Hits are given with their value; . = inactive; ? = inconclusive; / = no result shown; [ ] = remark or other dose. Rows were chosen to be rich in hits. Some 2% of all compounds tested hit in one or more screens of this group. Unless noted, the call rests on the fitted dose curve; in most records, active means well fitted curve in the direction sought with a large enough effect; inconclusive means small, poorly fitted or top-dose-only effect, or another doubt; inactive means no such curve, though single readings can be large; an effect the other way counts as inactive or inconclusive.

SMILES	aSyn yeast inh	Abeta yeast res	TDP-43 yeast inh	MBNL1 CUG block	Glioma ERSR ind	FUS suppressor
COc1ccccc1C1CN(Cc2cnn(C)c2C)Cc2ccccc2O1 (configuration not stated)	/	/	/	/	.	/
COc1ccc(CN(C(=O)c2ccc(-c3ccccc3)[nH]2)C(C(=O)NCC2CCCO2)c2ccc(C)o2)cc1 (configuration not stated)	.	.	11µM	.	.	/
Cc1cc(Nc2ccc(C(C)C)cc2)n2ncnc2n1	.	.	11µM	.	.	.
Cc1cccc(CCN=c2c([N+](=O)[O-])nn(-c3ccccc3)n2O)c1	.	.	16µM	?	.	.
O=[N+]([O-])c1ccccc1/C=N/n1c(C2CCCCC2)n[nH]c1=S	.	.	32µM	.	.	.
O=C(Cc1cccs1)NNC(=S)NC(=O)c1ccccc1	?	?	22µM	/	.	/
COc1ccc(C2=Nn3c(nnc3-c3ccco3)SC2)cc1	.	.	22µM	?	.	.
COc1ccccc1NC(=O)Cc1cccs1	.	.	.	.	.	.
C[C@@H]1CN(Cc2ccc3c(c2)CN(Cc2coc4ccccc4c2=O)CCO3)C[C@H](C)O1	/	/	/	/	.	/
O=C(NCCc1csc2nc(-c3ccc(F)cc3)nn12)c1ccco1	/	.	.[9.22 µM]	/	.	.
CCCCCOc1ccc(/C=N/NC(=O)CSc2nnc(-c3ccc(OC)cc3)n2-c2ccc(C)cc2)cc1	/	/	/	/	/	.
CC(C)(C)n1ncc2c(=O)n(Cc3ccc(F)c(C(F)(F)F)c3)cnc21	/	/	/	/	.	/
Cc1cccc(CN2C(=O)[C@H]3Cc4c([nH]c5ccccc45)C(C)(C)N3C2=O)c1	/	?	/	/	.	?
O=C(c1ccccc1)N1CC[C@H]2[C@H](CCCN2Cc2ccccc2)C1	/	/	/	/	/	.
O=C(NC(=S)NCc1ccncc1)c1ccccc1	.	.	.	.	.	.
Cc1ccccc1NC(=S)N(Cc1ccccn1)Cc1ccccc1Cl	.	13µM	?	.	.	.
Cc1ccc(OCC(=O)NNC(=S)NC(=O)C(C)(C)C)c(Br)c1	.	.	5µM	.	.	.
Cc1ccc(OCc2ccccc2Br)c([N+](=O)[O-])n1	.	.	10µM	?	.	.
O=c1c2ccccc2nc(-c2ccccc2)n1Cc1ccc(Cl)cc1	.	.	.	.	.	.
O=S(=O)(NNC(=S)Nc1ccc(S(=O)(=O)Nc2ncccn2)cc1)c1ccc(Br)cc1	?	.	4µM	.	.	.
CCOC(=O)/C(=N/Nc1ccccc1)N1CCCc2ccccc21	.	.	.	.	.	/
COc1ccccc1NC(=O)CSc1ccc(-c2ccccn2)nn1	.	?	22µM	.	.	.
CC1(C(=O)Nc2ccc(Cl)c(Cl)c2)CCN1Cc1ccccc1OC(F)F (configuration not stated)	.	.	22µM	/	.	.
CC(=O)C1(C(=O)NC2CCCC2)CC(c2ccccc2C(F)(F)F)=NO1 (configuration not stated)	/	/	/	/	/	.
COC(=O)C1CN(Cc2ccccc2)CCS(=O)(=O)N1Cc1cn(Cc2ccccc2Br)nn1 (configuration not stated)	/	/	/	/	/	14µM
SMILES	aSyn yeast inh	Abeta yeast res	TDP-43 yeast inh	MBNL1 CUG block	Glioma ERSR ind	FUS suppressor
O=C(/C=C/c1cccc(F)c1)N1CCc2ccccc21	.	.	.	.	.	.
COc1ccccc1-c1ccnc(-n2ncc(C(=O)N(C)CCc3ccccn3)c2C)n1	/	/	/	/	.	/
CCOCc1cc(CN2CCN(c3cccc(C(F)(F)F)c3)CC2)c(O)c2ncccc12	/	.	25.1µM	/	.	.
COc1ccc(-c2ccnc3nc(N4CCN(c5ccccc5)CC4)nn23)cc1	.	.	14.1µM	.	.	.
C[C@@H](c1ccccc1)N1C[C@@H](COCc2ccccc2)Oc2cc(N3CCC[C@H]3C(N)=O)ccc2S1(=O)=O	.	.	.	/	/	22.4µM
COc1cc2c(cc1OC)C(COc1ccc(F)cc1)N(C(=O)c1cccc(F)c1)CC2 (configuration not stated)	.	.	35µM	/	.	.
COc1cccc(-c2nc(C(=O)NCC3CCCO3)cc3c2[nH]c2ccccc23)c1 (configuration not stated)	?	.	20µM	.	.	.
